# Assay results published in PubChem BioAssay (NCATS).
# Results filed as inconclusive are left out. Where a call stands in place of a potency, no number is given. Calls of active or inactive are those of the source. The call rests on the fitted dose curve; in most records, active means well fitted inhibition curve with a large enough effect; inconclusive means small, poorly fitted or top-dose-only effect; inactive means flat fitted curve, though single readings scatter.
# Biological target: Luciferin 4-monooxygenase (Photinus pyralis) (UniProt P08659)
# Sequence (P08659 whole entry, looked up): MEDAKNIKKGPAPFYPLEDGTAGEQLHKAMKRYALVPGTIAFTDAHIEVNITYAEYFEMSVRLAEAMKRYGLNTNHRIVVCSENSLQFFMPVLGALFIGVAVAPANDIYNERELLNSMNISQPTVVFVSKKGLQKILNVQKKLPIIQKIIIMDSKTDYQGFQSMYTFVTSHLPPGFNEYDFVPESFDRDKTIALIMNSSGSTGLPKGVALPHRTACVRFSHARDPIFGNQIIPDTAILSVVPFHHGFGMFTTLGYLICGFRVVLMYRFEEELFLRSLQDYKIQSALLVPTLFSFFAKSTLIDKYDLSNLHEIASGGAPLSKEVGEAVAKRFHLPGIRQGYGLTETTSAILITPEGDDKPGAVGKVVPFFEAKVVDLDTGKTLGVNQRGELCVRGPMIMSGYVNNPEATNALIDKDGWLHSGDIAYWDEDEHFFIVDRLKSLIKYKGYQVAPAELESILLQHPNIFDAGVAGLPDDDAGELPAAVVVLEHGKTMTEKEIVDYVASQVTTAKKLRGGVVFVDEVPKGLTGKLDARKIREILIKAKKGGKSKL
# Assay: Biochemical firefly luciferase enzyme assay for NPC (AID 624030); further: nearly all actives have a fitted effect of over 70% in size
# Settings: purified P. pyralis luciferase, luminescence, 5 min; series mostly up to 58.6 µM
# Procedure, shortened: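 Direct inhibition of firefly luciferase enzyme (10 nM final, 50 mM Tris Acetate) assessed by luminescence within 5 minutes. Percent activity scaled between DMSO and PTC124 positive control, with concentration-effect curves classified by fit quality and response.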
# Potency means the concentration at half of the fitted maximal effect.
row,Structure (SMILES),Potency
1,Oc1ccc(CCNCCCCCCNCCc2ccccc2)cc1O,inactive
2,Cc1ccc2c(Cl)cc(Cl)c(O)c2n1,inactive
3,CC1CN(c2cc3c(cc2F)c(=O)c(C(=O)O)cn3-c2ccc(F)cc2F)CCN1 (centres undefined),inactive
4,CC(=O)Nc1ccn(C2COC(COC(=O)c3ccccc3)O2)c(=O)n1 (centres undefined),inactive
5,CC(=O)OCC(=O)[C@@]1(O)[C@H](OC(C)=O)C[C@H]2[C@@H]3CCC4=CC(=O)C=C[C@]4(C)[C@@]3(F)[C@@H](O)C[C@@]21C,inactive
6,Cc1ccc(/C=N/n2c(-c3ccccc3)csc2=S)cc1,inactive
7,C[N+]1(C)CCC(OC(=O)C(O)(c2ccccc2)C2CCCC2)C1 (centres undefined),inactive
8,COc1cc(C(=O)OC(COCCC(C)C)CN2CCOCC2)cc(OC)c1OC (centres undefined),inactive
9,C[C@H]1NCc2cc(-c3ccc4c(=O)c(C(=O)O)cn(C5CC5)c4c3OC(F)F)ccc21,inactive
10,CN1C(CSCC(F)(F)F)Nc2cc(Cl)c(S(N)(=O)=O)cc2S1(=O)=O (centres undefined),inactive
11,CCCCCC1Nc2cc(C(F)(F)F)c(S(N)(=O)=O)cc2S(=O)(=O)N1 (centres undefined),inactive
12,CN(CC1(C)CCCO1)S(=O)(=O)c1ccc(Cl)c(S(N)(=O)=O)c1 (centres undefined),inactive
13,CCOC(=O)NNc1nncc2ccccc12,inactive
14,CC(=O)OCC(=O)Nc1cc(C#N)cc(NC(=O)COC(C)=O)c1Cl,inactive
15,CC(=O)OCC[N+](C)(C)C,inactive
16,CC(C)=CCC/C(C)=C/CC/C(C)=C/CCC(=O)OC/C=C(\C)CCC=C(C)C,inactive
17,Cc1nc([N+](=O)[O-])cn1-c1ccc([N+](=O)[O-])cc1,inactive
18,CCN1CCN(c2cc(-c3ccc(F)cc3)c3c(n2)CCCCCC3)CC1,inactive
19,O=C(CCC1CCN(Cc2ccccc2)CC1)c1ccc2c(c1)NCCCC2,inactive
20,C=CCOc1cc(Cl)ccc1C(=O)NCCN(CC)CC,inactive

row,Structure (SMILES),Potency
1,CC(=O)Nc1ccc(S(=O)(=O)Nc2cc(C)on2)cc1,inactive
2,CO[C@@]1(NC(=O)CSC[C@@H](N)C(=O)O)C(=O)N2C(C(=O)O)=C(CSc3nnnn3C)CS[C@@H]21,inactive
3,COC(=O)C1=C(C)NC(COC(N)=O)=C(C(=O)OC(C)C)C1c1cccc(Cl)c1Cl (centres undefined),inactive
4,C[C@@H](C1=C(CCN(C)C)Cc2ccccc21)c1ccccn1,inactive
5,CCOC(=O)OCC/C(SC(=O)OCC)=C(\C)N(C=O)Cc1cnc(C)nc1N,inactive
6,CCOC(=O)c1ccc(NC(=O)CN2CCCCC2)cc1,inactive
7,CCCc1c2oc(C(=O)O)cc(=O)c2cc2c(=O)cc(C(=O)O)n(CC)c12,inactive
8,CC(COc1ccccc1)NN (centres undefined),inactive
9,Nc1c(NC/C=C\COc2cc(CN3CCCCC3)ccn2)c(=O)c1=O,inactive
10,O=C(O)CNC(=O)CNC(=O)CNC(=O)CSC(=O)c1ccccc1,inactive
11,N=C(N)c1ccc(OCCCOc2ccc(C(=N)N)cc2)cc1,inactive
12,O=C1OC2(c3ccccc31)c1cc(I)c(O)c(I)c1Oc1c2cc(I)c(O)c1I,14.4 µM (active)
13,CN(C(=O)C(Cl)Cl)c1ccc(OC(=O)c2ccco2)cc1,inactive
14,O=C(CCCCC(=O)Nc1c(I)cc(I)c(C(=O)O)c1I)Nc1c(I)cc(I)c(C(=O)O)c1I,inactive
15,O=C1NCCN1CCN1CCC(c2cn(-c3ccc(F)cc3)c3ccc(Cl)cc23)CC1,inactive
16,CC(C)(C)c1nnc(NS(=O)(=O)c2ccccc2)s1,inactive
17,CCCCNc1ccc(C(=O)OCCN(CC)CC)cc1,inactive
18,NCC(=O)O,inactive
19,CO/N=C(/C(=O)N[C@@H]1C(=O)N2C(C(=O)[O-])=C(C[n+]3ccn4ncccc43)CS[C@H]12)c1nsc(N)n1,inactive
